Sampled rows, rich in hits. Any-hit rate of the full collection: about 19%.
TDP1 cell noCPT = qHTS for Inhibitors of human tyrosyl-DNA phosphodiesterase 1 (TDP1): qHTS in cells in absence of CPT; 420,000 compounds, 15% hits; AID 686978, 2013; Potency, µM (doses to about 46.2 µM), inactives show at the top dose activity change, negative = growth inhibition, hits mostly inhibitors; DT40 Tdp1-/- hTDP1 cells, no CPT, ATP luminescence, 48 h; note: nearly all actives have a fitted effect of over 55% in size
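Growth of hTDP1-complemented DT40 Tdp1-knockout cells is measured by ATP luminescence after at least 48 hr compound exposure at 37 °C, with DMSO substituting for the 20 nM CPT used in the parallel screen.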
TDP1 cell CPT = growth inhibition of DT40 Tdp1-/-;hTDP1 cells with camptothecin (screen for TDP1 inhibitors); AID 686979; chicken DT40 Tdp1-/-;hTDP1 cells + 20 nM CPT, ATP luminescence, 48 h; 420,000 compounds, 12% hits; Potency, µM (doses to about 46.2 µM), inactives show at the highest dose activity change, negative = growth inhibition, usual class: inhibitors; note: nearly all actives have a fitted effect of over 55% in size
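Chicken DT40 Tdp1-/- cells stably complemented with human TDP1 were seeded at 400 cells/well in medium containing 20 nM camptothecin, exposed to pin-transferred compounds, and grown at 37 °C for at least 48 hr. Viability was read as ATP luminescence.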
HT1080NT lethal = kills 2HG-producing HT-1080-NT fibrosarcoma cells | Potency, µM (titrated, usually from 46.1 µM), without a hit: top-dose activity, negative = less viability, most hits filed as cytotoxic | 360,000 compounds, 1.6% hits | HT-1080-NT fibrosarcoma viability, CellTiter-Glo ATP luminescence, 48 h;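 note: NT is the 2HG producing partner of a matched IDH1 knockdown line; 0% = DMSO-treated cells and -100% = media-only wells without cells; nearly all actives have a fitted effect of over 55% in size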
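Read-out is CellTiter-Glo luminescence after 10 minutes at room temperature, following 48 hours' compound treatment of HT-1080-NT cells (750 cells/well, RPMI, 5% FBS, 37 degrees C).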
KB-V1 cytotox = kills drug-selected multidrug resistant KB-V1 cells | KB-V1 MDR cells viability, CellTiter-Glo, 72 h | Potency, µM (top dose mostly 46.1 µM), usual class: cytotoxic | 400,000 compounds, 3.4% hits | AID 1347076; note: nearly all actives have a fitted effect of over 60% in size
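Luminescent ATP read-out (CellTiter-Glo, 10 min) measures survival of drug-selected KB-V1 MDR cells after 72 h, 37 degrees C compound exposure. Medium: phenol-red-free DMEM, 10% FBS. Values from fitted concentration-response curves.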
KB-3-1 tox = kills parental KB-3-1 adenocarcinoma cells | KB-3-1 viability, CellTiter-Glo ATP luminescence, 72 h | Potency, µM (titrated, usually from 46.1 µM), most hits filed as cytotoxic | 400,000 compounds, 1.4% hits; note: nearly all actives have a fitted effect of over 60% in size
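Parental KB-3-1 adenocarcinoma cells in phenol-red-free DMEM with 10% FBS were pin-treated with compounds at several concentrations, incubated 72 h at 37 °C, and viability read by CellTiter-Glo luminescence; concentration-effect curves were fitted after normalization.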
HT1080 IDH1KD tx = kills HT-1080 cells with IDH1 knockdown; Potency, µM (top dose mostly 46.1 µM), for the others: at the top dose activity, negative = toxicity, actives largely listed as cytotoxic; 360,000 compounds, 2% hits; AID 686971; HT-1080 IDH1 knockdown viability, ATP luminescence, 48 h;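 note: 0% = DMSO wells and -100% = cell-free medium wells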
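Luminescent ATP read-out (CellTiter-Glo, 10 min at room temperature) after 48 h compound exposure at 37 °C gave viability of IDH1-knockdown HT-1080 cells. Activity was normalised to DMSO and cell-free wells, then fitted as concentration-response curves.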
Active calls of the source: *; i = inactive; u = inconclusive; x = no result shown; ! = not confirmed by another sample; [ ] = dose if it differs, or a comment. Calls come from the whole dose curve; as a rule, active = well fitted curve in the direction sought with a large enough effect; inconclusive = small, poorly fitted or top-dose-only effect, or another doubt; inactive = no such curve, though single readings can be large; an effect the other way counts as inactive or inconclusive. Unless noted, % is set by controls: 0 for no effect and ±100 for the full control effect; potency is the fitted concentration of half-maximal effect.

SMILES	TDP1 cell noCPT	TDP1 cell CPT	HT1080NT lethal	KB-V1 cytotox	KB-3-1 tox	HT1080 IDH1KD tx
CC(=O)c1cccc(NS(=O)(=O)c2ccc(-c3cnc(C4CC4)o3)cc2)c1	2.6µM*	4.1µM*	21µM*	u	u	u
NS(=O)(=O)c1ccc(CCNS(=O)(=O)c2ccc3c(c2)NC(=O)CO3)cc1	0%	6%	16%	u	i	6%
CC(CN1CCCCC1)NC(=O)c1cc(-c2ccccn2)nc2ccc(Cl)cc12 (stereo unspecified)	-20%	-2%	-23%	u	i	-18%
Cc1cccc(-c2onc3ccc(C4(C)OCCO4)cc23)c1	15µM*	u	-9%	i	i	-7%
COc1ccc(N(CC(=O)N2CCN(c3ccccc3)CC2)S(=O)(=O)c2ccccc2)cc1	18µM*	16µM*	-16%	i	i	-1%
CCN(CC)c1ccc(NC(=O)CSc2nc(C3CC3)nc3ccccc23)cc1C	5.2µM*	4.1µM*	9.2µM*	6.5µM*	4.6µM*	6.5µM*
NNc1nc2sc3c(c2c(=O)n1-c1ccccc1)CCCC3	u	18µM*	-12%	i	u	-26%
C[C@H](NC(=O)c1[nH]cnc1C(=O)N[C@H](C)c1ccccc1)c1ccccc1	u	u	-2%	i	i	3%
Cc1ccc(-c2nc3ccccc3o2)cc1NC(=O)COc1ccccc1C	4%	-8%	x	u	i	x
CCCC(=O)Nc1ccc2c(c1)nc(CN1CCN(C(=O)OCC)CC1)n2C(C)C	0.065µM*	0.65µM*	x	x	x	x
COc1ccccc1CNC(=O)CN(C)Cc1ccc(SC)cc1	23µM*	16µM*	-12%	i	i	-23%
Cc1cc(Cl)ccc1Oc1nc(-c2ccc(F)cc2)ccc1C#N	-10%	u	0%	u	u	-2%
CCc1cccc(C)c1NC(=O)C1CCCO1 (stereo unspecified)	-12%	-9%	14%	i	i	16%
COC(=O)c1ccc(NC(=O)Nc2ccc([N+](=O)[O-])cc2)cc1	2.3µM*	2.6µM*	-1%	i	i	-1%
CCOC(=O)c1ccc(CN(Cc2ccc(C)cc2)S(=O)(=O)c2cccc([N+](=O)[O-])c2)cc1	u	4%	6%	i	i	10%
OC(c1ccc(Cl)cc1)c1ncc(-c2cccc(F)c2)[nH]1 (stereo unspecified)	u	u	u	i	i	u
COc1ccc2cc(C(=O)NCc3ccccc3)c(=Nc3ccc(C(=O)O)cc3)oc2c1	13µM*	u	-2%	i	i	-1%
CSc1ccccc1C(=O)NCc1ccc(C)cc1	-12%	2%	-1%	i	i	3%
COc1cc(/C=C/[N+](=O)[O-])ccc1OC(=O)/C=C/c1ccc(F)cc1	2.3µM*	3.3µM*	13%	i	u	0%
O=C1c2ccccc2C(=O)c2[nH]c(=O)[nH]c21	1.8µM*	2.1µM*	9.2µM*	10µM*	5.2µM*	6.5µM*
Cc1ccn2c(Cc3ccccc3)c(-c3ccc(F)cc3)nc2c1	21µM*	23µM*	-3%	i	u	-6%
Cc1cc(F)ccc1S(=O)(=O)N1CCCCC1CCNC(=O)C(=O)NCCN1CCOCC1 (stereo unspecified)	u	u	6%	16µM*	i	-1%
CC1(C(=O)NCc2ccccc2)Cc2c(-c3cccc(C(F)(F)F)c3)ccnc2O1 (stereo unspecified)	5.8µM*	3.7µM*	u	6.5µM*	16µM*	3.7µM*
CC(=O)N1CCOc2ccc(S(=O)(=O)N(C)c3cccc(C)c3)cc21	u	-20%	-6%	i	i	-3%
COc1ccc(C)cc1Nc1nc2c(S(=O)(=O)c3cc(C)ccc3C)nnn2c2ccsc12	-7%	0%	x	i	i	x
SMILES	TDP1 cell noCPT	TDP1 cell CPT	HT1080NT lethal	KB-V1 cytotox	KB-3-1 tox	HT1080 IDH1KD tx
CCOC(=O)c1cc(-c2ccc(N)cc2)sc1N	21µM*	18µM*	-8%	i	i	u
CCOC(=O)c1nnn(CC(=O)N2N=C(c3ccccc3)CC2c2ccccc2)c1C(=O)OCC (stereo unspecified)	18µM*	u	-9%	u	i	-19%
O=C1CC(c2cccc(Cl)c2)Cc2nc(N3CCN(c4ccccc4)CC3)ncc21 (stereo unspecified)	-4%	-3%	12%	i	i	12%
Cc1ccccc1CNC(=O)c1ccc(NC(=O)c2nsc3ccccc23)cc1	12µM*	15µM*	x	i	i	x
CSCCC(NS(=O)(=O)c1ccc2c(c1)oc(=O)n2C)C(=O)NCc1cccs1 (stereo unspecified)	-22%	0%	u	i	i	-9%
O=C(NCc1cccc(F)c1)c1ccc(NC(=O)c2nsc3ccccc23)cc1	u	u	x	i	i	x
CC(=O)[C@@]1(O)CC[C@H]2[C@@H]3CCC4=CC(=O)CC[C@]4(C)[C@H]3[C@@H](O)C[C@@]21C	-16%	-18%	u	u	i	13%
Cc1ccc(C(=O)OCC(=O)Nc2cc(C(C)(C)C)nn2-c2ccccc2)c(O)c1	u	u	-6%	i	i	-6%
Cc1ccc(NP(=O)(Nc2ccc(C)cc2)Nc2ccc(C)cc2)cc1	u	-4%	-14%	u	21µM*	-2%
Cc1c(CN2CCOc3ccc(C(C)(O)COc4ccccc4)cc3C2)cnn1C (stereo unspecified)	-29%	-7%[9.04 µM]	x	x	x	x
C=CCOC(=O)c1ccc(N2CCN(c3ccccc3)CC2)nc1	-22%	8%	-18%	i	i	-8%
CCCCCCNc1ncnc2c1sc1nc(N3CCOCC3)c3c(c12)CCCC3	u	u	x	i	i	x
Cc1nn(Cc2ccccc2)c(C)c1C(=O)OCC(=O)c1cc(C)n(CC(F)(F)F)c1C	26µM*	26µM*	-11%	u	u	u
CC(=O)c1ccc(OCCCOc2cccc3cccnc23)cc1	u	u	-4%	i	i	-1%

High-throughput results: PubChem BioAssay, National Center for Advancing Translational Sciences (NCATS)
